SMN2 splice up: SMN2 splice variant enhancement. Potency, µM (top dose mostly 46.1 µM), for inactives: at the top dose activity change, positive = activation, hits mostly activators. HEK293 SMN2-luciferase splicing reporter, luminescence, 30-36 h. 210,000 tested, 2.8% active; further: % of control where 0% means no effect; nearly all actives have a fitted effect of over 55% in size
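HEK293 cells carry an SMN2 […]–luciferase reporter in which exon 7 inclusion puts luciferase in frame. Cells were plated 10-12 h before compound addition, then incubated 30-36 h at 37C. ONE-Glo luminescence was read; sodium butyrate at 4.5 mM final served as control.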
NPC1 prom act: activates the NPC1 promoter; Huh7 NPC1 promoter luciferase reporter, 24 h; Potency, µM (series often up to 9.22 µM), for the others: at the top dose activation, hits mostly activators; 320,000 tested, 2.4% active; AID 485313; further: % of control where 0% means no effect; nearly all actives have a fitted effect of over 60% in size
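Stably transfected Huh7 (NPC1 promoter→luciferase), 1500 cells/well in Opti-MEM + 10% FBS, 2 h settle, then compound 24 h at 37 °C. Luminescence after 10 min with Amplite reagent.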
FLuc counter: firefly luciferase modulation, counter-screen for miR-21 project; P08659; purified FLuc, Km substrates, luminescence inhibition; Potency, µM (titrated, usually from 57.5 µM), for the others: top-dose activity change, negative = inhibition, actives largely listed as inhibitors; 360,000 tested, 6.9% active; AID 588342;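 further: plate controls were vehicle for no effect and reference inhibitor for full effect; nearly all actives have a fitted effect of over 55% in size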
Target sequence (P08659 whole entry, looked up): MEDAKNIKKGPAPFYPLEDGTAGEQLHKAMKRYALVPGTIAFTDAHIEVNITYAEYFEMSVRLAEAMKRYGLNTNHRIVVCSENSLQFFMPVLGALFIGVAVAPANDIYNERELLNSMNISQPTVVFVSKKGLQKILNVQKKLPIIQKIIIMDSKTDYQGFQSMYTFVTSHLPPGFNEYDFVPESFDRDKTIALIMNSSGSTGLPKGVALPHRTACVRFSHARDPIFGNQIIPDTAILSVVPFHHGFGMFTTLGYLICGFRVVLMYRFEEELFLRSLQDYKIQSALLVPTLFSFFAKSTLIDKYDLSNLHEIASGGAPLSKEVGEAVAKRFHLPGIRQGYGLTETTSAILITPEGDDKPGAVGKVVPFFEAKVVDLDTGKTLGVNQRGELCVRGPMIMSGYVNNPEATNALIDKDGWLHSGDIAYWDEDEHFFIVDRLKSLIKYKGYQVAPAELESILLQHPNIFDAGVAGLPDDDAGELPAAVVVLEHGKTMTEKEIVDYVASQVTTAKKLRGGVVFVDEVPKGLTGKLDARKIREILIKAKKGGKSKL
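Purified P. pyralis luciferase (10nM final) with 10uM D-luciferin and 10uM ATP (Km levels) in 50mM Tris acetate pH 7.5, 10mM Mg acetate, 0.01% Tween-20, 0.05% BSA; qHTS 6-point titration, ~60 µM downward; luminescence read.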
Rab9 prom act: Rab9 promoter activation. Huh7 Rab9 promoter-luciferase reporter, luminescence, 24 h. 320,000 tested, 2.8% active. Potency, µM (titrated, usually from 9.22 µM), for the others: at the top dose activation, negative = inhibition, actives largely listed as activators; further: % of control where 0% means no effect; nearly all actives have a fitted effect of over 60% in size
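Using Huh7 cells stably transfected with Rab9 promoter–luciferase, compounds were incubated 24 h at 37 °C, 5% CO2; luciferase luminescence was read 10 min after reagent addition.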
ELG1 genotox: inducers of genotoxicity in HEK293T ELG1-luciferase cells. HEK293T ELG1-luciferase reporter, luminescence, 16 h. Potency, µM (titrated, usually from 46 µM), for the others: at the top dose activity change, positive = activation, most hits filed as activators. 330,000 tested, 1.3% active; further: % of control where 0% means no effect; nearly all actives have a fitted effect of over 60% in size
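Screening used a luciferase reporter fused to human ELG1 in HEK293T cells. Luminescence was read on a CCD plate imager after 16 hr exposure and 30 min ONE-Glo incubation.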
KinaseGlo FLuc: Kinase-Glo luciferase inhibition (counter-screen). Q27757. Kinase-Glo luciferase, ATP luminescence, 8 min. Potency, µM (titrated, usually from 38.3 µM), inactives show at the highest dose activity change, negative = inhibition, actives largely listed as inhibitors. 200,000 tested, 0.28% active. AID 1379; further: on the % scale 0 is the no-effect control and ±100 the full control effect; nearly all actives have a fitted effect of over 60% in size
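Luminescence was the read-out, taken after 8-minute incubation at ambient temperature. Luciferase turned over luciferin with 10 uM ATP in imidazole pH 7.2 buffer containing KCl, MgCl2, Tween 20 and BSA.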
Active calls of the source: *; ? = inconclusive; / = no result shown; [ ] = remark or other dose. An excerpt weighted towards active compounds, which were near 7.4% of everything screened. The call rests on the fitted dose curve; in most records, active means well fitted curve in the direction sought with a large enough effect; inconclusive means small, poorly fitted or top-dose-only effect, or another doubt; inactive means no such curve, though single readings can be large; an effect the other way counts as inactive or inconclusive. Potency means the concentration at half of the fitted maximal effect.

SMILES	SMN2 splice up	NPC1 prom act	FLuc counter	Rab9 prom act	ELG1 genotox	KinaseGlo FLuc
COc1ccccc1N1CCN(S(=O)(=O)c2ccc3c(c2)CCCN3C(C)=O)CC1	/	/	-4%	/	/	/
NS(=O)(=O)c1ccc(N=Nc2ccc(O)c3ncccc23)cc1	/	-40%	?	-32%	?	/
O=C(NCc1ccccc1)c1cccc(COc2cc(Cl)ccc2Cl)c1	13µM*	2.5µM*	?	3.2µM*	?	4%
O=C(c1ccco1)N1CCN(c2ccc(F)cc2)CC1	23%	1%	-3%	26%	8%	-4%
CC(C)CC(=O)N=Nc1c(O)[nH]c2ccccc12	-4%	27%	-8%	?	?	3%
O=C(Nc1cc2ccccc2oc1=O)c1ccccc1	0.89µM*	0.4µM*	0.43µM*	0.18µM*	?	11µM*
O=C(CSc1nccn1Cc1ccccc1)Nc1nc2ccccc2s1	/	/	17µM*	/	/	/
Cc1ccc2nc(-c3ccc(NC(=O)Cc4cccs4)cc3)[nH]c2c1	2.5µM*	2µM*	1.3µM*	1µM*	?	-2%
Cc1ccc(C(=O)N2CCN(c3ccc(NC(=O)c4cc(C)cc(C)c4)cc3)CC2)cc1	/	-3%	3%	-7%	0%	/
Cc1ccc(NC(=O)Cn2c(=O)n(Cc3nc(-c4ccccc4)no3)c(=O)c3cc4c(cc32)OCO4)cc1F	/	/	-7%	/	/	/
CCn1ccc(C(=O)NC2=NCCS2)n1	44%	-2%	-16%	15%	6%	-4%
COc1cc(/C=N/NC(=O)c2ccc(F)cc2)ccc1OC(=O)c1ccco1	5%	6%	?	-3%	6%	-3%
CC(=O)n1cc(/C=N/NC(=O)c2ccc([N+](=O)[O-])cc2)c2ccccc21	/	6%	6.7µM*	11%	3%	/
CC1CCC2(CC1)NC(=O)N(CC(=O)NCc1ccc(F)cc1)C2=O (centres undefined)	/	-2%	0%	-1%	-2%	/
Cc1ccc(C=Nc2ccc(N(C)C)cc2)o1	-7%	7%	0.27µM*	8%	21µM*	-25%
Cc1ccc(NC(=O)c2ccc(OC(=O)CCN3C(=O)c4ccccc4C3=O)cc2)cc1	14µM*	3.2µM*	-19%	1.8µM*	?	-6%
O=C(Nc1ccc2oc(-c3cccnc3)nc2c1)c1cccc(Br)c1	-9%	/	2%	/	/	/
Cc1[nH]n(-c2ccccc2)c(=O)c1/C=N/Nc1nncc(-c2ccccc2)n1	-83%	-14%	13µM*	-36%	?	-1%
CCOc1ccc(NC(=O)c2ccc(-c3csc(C)n3)cc2)cc1	/	0%	-3%	-5%	-12%	/
O=C(COc1cccc(NC(=O)c2ccccc2)c1)c1ccccc1	/	-3%	15µM*	-3%	0%	1%
CC1=NN(c2nc(-c3ccc(Cl)cc3)cs2)C(=O)C1	-2%	7%	15µM*	-5%	-6%	-2%
COc1cccc(-c2nc3sc4c(c3c(=O)[nH]2)CCCCC4)c1	0.89µM*	?	0.15µM*	?	?	-11%
N#CCC(CNc1ncc(C(F)(F)F)cc1Cl)OC(=O)c1ccc(Cl)cc1Cl (centres undefined)	37%	-4%	1%	-1%	-3%	9%
CCOc1ccc(NC(=O)C2CCC(CNS(=O)(=O)c3ccc(Br)s3)CC2)cc1 (centres undefined)	-8%	/	0%	/	/	/
COc1ccc(-c2cn3nc(SCC(=O)Nc4cccc(C)c4C)ccc3n2)cc1	/	/	2.1µM*	/	/	/
SMILES	SMN2 splice up	NPC1 prom act	FLuc counter	Rab9 prom act	ELG1 genotox	KinaseGlo FLuc
O=C(NNC(=O)c1ccccc1O)c1ccc(Cl)cc1	18%	?	9.5µM*	?	?	-6%
CNC(=S)N1CCN(c2nc3ccccc3s2)CC1	/	?	17µM*	?	17%	-5%
O=C(COC(=O)c1cccc([N+](=O)[O-])c1)NCc1cccs1	-2%	0%	4%	4%	3%	1%
Clc1ccc(-c2nnc(C3CCCCC3)o2)cc1	27%	24%	?	30%	?	14%
O=C(/C=C/c1ccco1)c1ccccc1O	/	-4%	11µM*	-4%	?	-11%
Cc1ccc(OCC(=O)Nc2ccc3[nH]c(=O)sc3c2)cc1	7%	/	1%	/	/	/
CC1CC1C(=O)OCC(=O)Nc1ccc(N=Nc2ccccc2)cc1 (centres undefined)	13µM*	3.2µM*	?	1.8µM*	16µM*	4%
C[C@H](NC(=O)N1CCc2nc(-c3ccccc3)c3c(c2C1)CO[C@@H](C)C3)c1ccccc1	1%[9.22 µM]	/	/	/	/	-3%[7.66 µM]
Cc1cc(C(=O)N/N=C/c2cccc([N+](=O)[O-])c2O)n[nH]1	-13%	2%	15µM*	-6%	-3%	2%
O=C(Nc1ccc(F)cc1)c1ccccc1	19%	?	24µM*	?	?	-6%
Cc1ccc(O)c(-n2nc3ccccc3n2)c1	/	3.2µM*	2.7µM*	3.2µM*	?	-29%
O=C(NCc1cccc(Cl)c1)c1ccc2c(c1)OCCO2	/	19%	?	24%	11%	/
COc1cc(NC(=O)c2ccc(N)nc2)cc(C(=O)Nc2cccc(C(F)(F)F)c2)c1	/	2%	7.6µM*	3%	7%	/
Nn1c(SCc2ccccc2)nc2c(cnn2-c2ccccc2)c1=O	13µM*	?	11µM*	3.2µM*	?	0%
CC1CCc2c(sc3ncnc(NCc4cccnc4)c23)C1 (centres undefined)	29%	6%	27µM*	-8%	0%	-2%
Cc1cc(OCc2cc(C(=O)NCCN3CCCCC3CO)no2)cc(C)c1Cl (centres undefined)	/	7%	4%	7%	-1%	/
COCCn1c(=S)[nH]c2cc(C(=O)N3CC(C)CC(C)C3)ccc2c1=O (centres undefined)	/	-5%	2%	-3%	-8%	/
COc1ccc(C(C(=O)NC(C)(C)C)N(C(=O)CCC(=O)Nc2cc(C)on2)c2cccc(F)c2)cc1 (centres undefined)	/	-5%	0%	-3%	5%	/
CC(C)OP(=O)(OC(C)C)C(Nc1ccccc1)c1cccnc1 (centres undefined)	/	1%	-2%	0%	-10%	/
COc1cc(/C=C(\C#N)c2ccccn2)ccc1OCc1ccccc1Cl	/	-1%	-16%	2%	-2%	/
CC(=O)Nc1ccc(NC(=O)C(C)OC(=O)c2cccc(S(=O)(=O)N3CCCC3)c2)cc1 (centres undefined)	/	-2%	-3%	-6%	0%	/
CCOC(=O)c1ccc(NC(=O)CCc2c(C)nc3cc(-c4ccc(OC)cc4OC)nn3c2C)cc1	-4%	/	-3%	/	/	/
